Measured values published in the supplement of paper PMC3334620.
In all, about 33,000 sequences were measured (“E-score (-0.5 to 0.5)”: median about -0.04, highest 2% from about 0.36 on). Shown is part of a subset that was picked to be rich in the highest values.

target: T1, Hmlalpha2 (UniProt P0CY09); assay: PBM E-score (8-mer binding enrichment) (E-score (-0.5 to 0.5)); higher = stronger / more preferred TF binding; conditions: protein concentration: 200 nM; construct: GST-full length
T1 sequence: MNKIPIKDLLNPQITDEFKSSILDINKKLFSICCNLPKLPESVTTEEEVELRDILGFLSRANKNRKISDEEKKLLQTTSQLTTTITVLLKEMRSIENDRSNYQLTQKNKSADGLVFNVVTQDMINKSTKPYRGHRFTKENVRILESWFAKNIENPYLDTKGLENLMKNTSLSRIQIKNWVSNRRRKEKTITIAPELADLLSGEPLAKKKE
Protocol: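 Universal 'all 10-mer' protein binding microarrays (Agilent AMADID 015681) probed with GST-tagged S. cerevisiae TFs (full-length or DBD) made by in vitro transcription/translation (PURExpress), about 100-200 nM. Bound TF was detected with fluorescent anti-GST. Each ungapped 8-mer (which stands for itself and its reverse complement) is scored by the PBM enrichment score (E-score), a modified Wilcoxon-Mann-Whitney statistic from -0.5 to +0.5, computed with the Universal PBM Analysis Suite. Scale: above 0.35 generally sequence-specific binding.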

| Sequence | PBM E-score |
| --- | --- |
| CGCATTAG | -0.105 |
| TATACACA | 0.437 |
| CTCTGTAA | 0.195 |
| TATCCTAA | 0.00317 |
| AGTTTGCG | -0.0236 |
| CCTGGGCG | -0.173 |
| CTGTAATA | 0.286 |
| CACGTAAA | 0.405 |
| TAACATCA | 0.338 |
| CTATTGCA | 0.117 |
| GTCAAGAC | -0.135 |
| AATCATGG | 0.0457 |
| AACTGCTA | -0.0585 |
| AGAGCGGG | -0.166 |
| CTTGAATC | -0.0387 |
| CGTAATCA | 0.367 |
| CCCATTCG | -0.0725 |
| AGAAAGCG | -0.00586 |
| ATTGCGTA | 0.296 |
| GATTCCAA | -0.0677 |
| ATGTCATC | 0.0953 |
| TCTGCGCA | -0.00074 |
| GGGCAGAA | 0.0375 |
| AAATACAA | 0.347 |
| ACACGGAT | 0.36 |

| Sequence | PBM E-score |
| --- | --- |
| CTTACACA | 0.408 |
| CTATGGAC | -0.125 |
| AATCGTGC | 0.151 |
| CCTTAAAC | -0.15 |
| CGATTAAC | 0.149 |
| GGGTTGGA | -0.133 |
| CCCTTATC | -0.0289 |
| ATCTCGGA | -0.115 |
| GATTAACC | -0.108 |
| CCACATAG | -0.105 |
| CACACGGA | 0.0896 |
| ATCAACCC | 0.144 |
| AAATAACA | 0.316 |
| CTATAATA | -0.00916 |
| GATGTAAA | 0.433 |
| CCACACAA | -0.0216 |
| AGCATCCC | -0.348 |
| CCCCGCAC | -0.201 |
| CATCTGAG | -0.137 |
| ATCCTGCA | -0.0119 |
| ACTTAGAT | 0.132 |
| AAACCTCT | -0.08 |
| ACACGGCT | 0.32 |
| ATAGACTG | -0.0652 |
| ATTTAGCC | 0.0155 |

| Sequence | PBM E-score |
| --- | --- |
| GCAAGCTA | 0.0155 |
| CACACGTG | 0.289 |
| CCGGACCG | -0.303 |
| ACATGTGG | 0.312 |
| CCCTACAC | 0.247 |
| AGCACTGC | -0.17 |
| ATATCGGA | -0.0245 |
| CCGCGGCC | -0.192 |
| GATTGTGC | 0.0144 |
| GGATTACA | 0.444 |
| GACATGTA | 0.423 |
| ATTACGTG | 0.452 |
| AGATTTGC | -0.0168 |
| TAACTACA | 0.378 |
| ACTAAACA | 0.196 |
| GGTGTTAC | 0.223 |
| AGTACACG | 0.437 |
| CCGTAAAA | 0.12 |
| ACATGCAA | 0.398 |
| GACATTTA | 0.191 |
| ATGTTAGA | 0.358 |
| GCGTATAA | 0.337 |
| ACTTGGAT | 0.0128 |
| ATTTGTAA | 0.344 |
| ATCACTGG | -0.0104 |

| Sequence | PBM E-score |
| --- | --- |
| AACATGCG | 0.399 |
| CTTGTATA | 0.289 |
| AATTGCGT | 0.201 |
| AACCATGA | 0.149 |
| CGTTTACA | 0.452 |
| CTGTGTTA | 0.398 |
| AGGTAAAT | 0.24 |
| ACCGTGTG | 0.113 |
| CCCCCTAC | -0.279 |
| CTCTGCCC | -0.109 |
| ATACATCG | 0.299 |
| AATAACAG | 0.307 |
| ATGTATAG | 0.362 |
| CGGTGCGA | -0.141 |
| GTGATCAC | -0.229 |
| TCATGCAA | 0.107 |
| CCATGGTA | 0.00138 |
| GCATAAGC | 0.119 |
| ATTTAACC | 0.0603 |
| GGGATGTA | 0.328 |
| GACAACAC | 0.319 |
| CTAATGTA | 0.262 |
| CGACAATC | -0.19 |
| GTTATAGA | 0.368 |
| AGGCCCGC | -0.162 |

| Sequence | PBM E-score |
| --- | --- |
| GAATTTGA | -0.109 |
| TCTAAACA | 0.228 |
| AAGTTAAC | 0.303 |
| ACATGCCG | 0.356 |
| TATATACA | 0.389 |
| ATGTAACC | 0.304 |
| CCAAAGAA | -0.0602 |
| GATTACAA | 0.438 |
| TCAAGTAA | 0.265 |
| ATGCGTAG | 0.214 |
| AATACACC | 0.307 |
| CATGTCAA | 0.44 |
| TACATGAA | 0.45 |
| ATGTACAC | 0.43 |
| ATGATTAC | 0.326 |
| ACGCTTGC | -0.0163 |
| CCAACACG | 0.375 |
| CGTAGCAG | -0.129 |
| TAACAAGA | 0.377 |
| AAGATCCG | -0.207 |
| AGCATGTG | 0.22 |
| ACTACGTG | 0.144 |
| ACAACAAA | 0.284 |
| ATACGTAC | 0.242 |
| CACACGAG | 0.152 |

| Sequence | PBM E-score |
| --- | --- |
| CTATGAAG | -0.149 |
| ATAAGCAG | -0.00191 |
| AGTGGATG | -0.0671 |
| ATTGTGTC | 0.233 |
| CAAGGTCC | -0.193 |
| ATGCGTTC | 0.122 |
| GGTATGTA | 0.4 |
| TCCAAGCA | -0.164 |
| CAATGTAC | 0.217 |
| CTACATAC | 0.327 |
| AGTAACTA | 0.213 |
| AGCACGAA | 0.167 |
| AGACACAT | 0.128 |
| TGTACAAA | 0.422 |
| CGGAGAAG | -0.358 |
| TGTTTTAA | 0.382 |
| CTAGGCGC | -0.158 |
| CAACTAAA | 0.176 |
| CCTCCCGC | -0.0916 |
| CACACGGG | 0.218 |
| CAGTCCCG | -0.196 |
| AATTACGC | 0.431 |
| CGTACACG | 0.354 |
| ACATAACC | 0.222 |
| GATTGTAA | 0.247 |

| Sequence | PBM E-score |
| --- | --- |
| ACGTAACA | 0.385 |
| AACCATGT | 0.368 |
| ACACCGCG | 0.15 |
| TACACGTA | 0.428 |
| AGACGATC | -0.29 |
| ATATGTAA | 0.416 |
| AATGTATA | 0.315 |
| CTGTACAA | 0.288 |
| AAACACTC | 0.109 |
| AATAATAA | 0.311 |
| ACACGTCT | 0.368 |
| CCGGCTGC | 0.0149 |
| AAGTGTAA | 0.156 |
| CACATGCA | 0.234 |
| CAGTACCG | -0.142 |
| ACGCTCCT | 0.0508 |
| ACACGACG | 0.42 |
| ACAGTGTA | 0.244 |
| GAATTACC | 0.107 |
| CCATTCGA | -0.0609 |
| ATAAAGAA | 0.0809 |
| CTTGACTC | -0.216 |
